An excerpt weighted towards active compounds, which were near 17% of everything screened.
DT40 TDP1 no CPT = qHTS for Inhibitors of human tyrosyl-DNA phosphodiesterase 1 (TDP1): qHTS in cells in absence of CPT. DT40 Tdp1-/- hTDP1 cells, no CPT, ATP luminescence, 48 h. 420,000 tested, 15% active. Potency, µM (titrated, usually from 46.2 µM), inactives show top-dose activity change, negative = growth inhibition, actives largely listed as inhibitors; further: on the % scale 0 is the no-effect control and ±100 the full control effect; nearly all actives have a fitted effect of over 55% in size
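Camptothecin absent (DMSO only). Human TDP1-complemented DT40 knockout cells, 400 cells/well, 37 °C for minimum 48 hr; ATP measured via CellTiter-Glo, 30 min dark incubation, luminescence.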
ATXN2 expr inh = inhibitors of ATXN2 expression | HEK-293 ATXN2-luciferase reporter, luminescence, 24 h | Potency, µM (titrated, usually from 57 µM), for the others: top-dose activity change, negative = inhibition, actives largely listed as inhibitors | 360,000 tested, 0.72% active | AID 1745845; further: on the % scale 0 is the no-effect control and ±100 the full control effect; nearly all actives have a fitted effect of over 55% in size
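ATXN2-luciferase reporter cells (luciferase flanked by upstream and downstream ATXN2 gene portions) were treated 24 h at 37 °C with compounds at up to 57 uM. SteadyGlo luminescence gave expression; GF-AFC fluorescence gave viability.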
TDP1 cell CPT = growth inhibition of DT40 Tdp1-/-;hTDP1 cells with camptothecin (screen for TDP1 inhibitors); chicken DT40 Tdp1-/-;hTDP1 cells + 20 nM CPT, ATP luminescence, 48 h; Potency, µM (highest dose often 46.2 µM), for the others: at the top dose activity change, negative = growth inhibition, hits mostly inhibitors; 420,000 tested, 12% active; AID 686979; further: on the % scale 0 is the no-effect control and ±100 the full control effect; nearly all actives have a fitted effect of over 55% in size
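Chicken DT40 Tdp1-/- cells stably complemented with human TDP1 were seeded at 400 cells/well in medium containing 20 nM camptothecin, exposed to pin-transferred compounds, and grown at 37 °C for at least 48 hr. Viability was read as ATP luminescence.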
TGFb inhibitor = blocks TGF-b signaling; HepG2 CAGA-GFP TGF-b/SMAD3 reporter, GFP fluorescence, 18 h; TGF-beta stimulated, 500 pg/mL final; Potency, µM (doses to about 46.1 µM), for inactives: at the top dose activity, negative = inhibition, actives largely listed as inhibitors; 410,000 tested, 1.2% active; further: on the % scale 0 is the no-effect control and ±100 the full control effect; nearly all actives have a fitted effect of over 65% in size
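HEPG2 CAGA-GFP, 1000 cells/well; 2 h settle, 37 C; cpd via pin tool; TGF-b 500 pg/mL final; 18 h, 37 C; GFP imaging ex488/em500-530; %Activity normalised to -TGF-b and +DMSO controls; CRC fit, curve class.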
S2 tox = reduces viability in counter-screen for ATXN expression inhibitors | AID 651635 | Potency, µM (doses to about 56.7 µM), actives largely listed as cytotoxic | 400,000 tested, 0.49% active | S2 cells (HEK-293 line with an ATXN2-luciferase reporter) viability, CellTiter-Fluor protease fluorescence, 24 h; further: nearly all actives have a fitted effect of over 40% in size
HepG2 tox = HepG2 cytotoxicity, counter-screen for TGF-b inhibitors; HepG2 CAGA-GFP viability, ATP luminescence, 18 h; Potency, µM (top dose mostly 46.1 µM), without a hit: top-dose activity change, negative = cytotoxicity, most hits filed as cytotoxic; 410,000 tested, 0.76% active
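CellTiter-Glo luminescence gave cytotoxicity after 18 hours at 37 degrees C. The cells were HepG2 CAGA-GFP in 1% FBS DMEM, stimulated with 500 pg/mL TGF-beta after compound addition. %Activity was normalised to no-cell wells (complete cell-killing) and DMSO (no toxicity), and curves were fitted and classified.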
An asterisk follows results filed as active; i = inactive; u = inconclusive; x = no result given; ! = not confirmed by another sample; [ ] = dose if it differs, or a comment. The call rests on the fitted dose curve; in most records, active means well fitted curve in the direction sought with a large enough effect; inconclusive means small, poorly fitted or top-dose-only effect, or another doubt; inactive means no such curve, though single readings can be large; an effect the other way counts as inactive or inconclusive. Potency means the concentration at half of the fitted maximal effect.

SMILES	DT40 TDP1 no CPT	ATXN2 expr inh	TDP1 cell CPT	TGFb inhibitor	S2 tox	HepG2 tox
CCOC(=O)c1c(C)c(C(=O)Nc2cc(F)ccc2F)c(C)n1C	10.3µM*	1.4%	18.4µM*	-20.9%	i	-12.2%
CCOc1ccc(C(=O)NC2CC(=O)N(c3ccc(C)cc3)C2)cc1OCC (stereo not drawn)	u	x	-5.3%	-2.4%	x	0.8%
COc1ccc(C(=O)C2CCN(CC(=O)Nc3ccc(C)cc3)CC2)cc1	29.1µM*	-22.5%	-21.6%	-12.4%	i	-20.1%
COc1cc(S(=O)(=O)N2CCn3cccc3C2C)ccc1NC(C)=O (stereo not drawn)	11.6%	-2.2%	-0.5%	-13.1%	i	-15.2%
CN(C(=O)COC(=O)CNC(=O)c1ccccc1F)C1CCCCC1	11.8%	-19.3%	-3.6%	-7.5%	i	3.0%
CCCOc1ccc(OC(=O)c2cn(-c3ccc(OC)cc3)c(=O)c3ccccc23)cc1	16.4µM*	x	u	-7.0%	x	-13.4%
Cc1ccc(N2CCN(C(=O)C(=O)c3ccc4c(c3)OCO4)CC2)cc1	1.1%	x	-8.5%	x	x	x
CCN(CC(=O)Nc1ccc(OC)c(OC)c1)S(=O)(=O)c1ccc(C)cc1	u	-1.2%	u	12.1%	i	2.4%
COc1ccc(NC(=O)c2cc3c(=O)n4ccccc4nc3n2C)c(OC)c1	-21.1%	5.3%	-15.6%	4.4%	u	-2.7%
COc1cc(C2c3c(-c4ccccc4O)n[nH]c3C(=O)N2Cc2ccncc2)ccc1O (stereo not drawn)	-7.2%	0.1%	-6.4%	-1.9%	i	3.4%
CCN(C(=O)c1sc2nc3n(c(=O)c2c1C)CCCC3)c1ccccc1F	u	-4.0%	u	0.8%	i	-27.5%
O=C(Nc1ccc(Oc2ccccc2)cc1)c1csc([C@@H]2O[C@H](CO)[C@@H](O)[C@H]2O)n1	20.6µM*	-18.0%	16.4µM*	2.8%	u	4.1%
CC1(C)CC(=O)C(C(c2cc([N+](=O)[O-])ccc2Cl)C2C(=O)CC(C)(C)CC2=O)C(=O)C1	5.8µM*	12.2%	u	-11.8%	u	7.4%
Cc1ccc(C(=O)NC(=S)/C=C2\N(C)c3ccccc3C2(C)C)cc1	3.66µM*	u	8.2µM*	-27.1%	u	-25.0%
O=C(NCCCCCCCN1CCCCCCC1)C(C1CCCCC1)C1CCCCC1	14.6µM*	u	13µM*	17.8µM*	x	-2.9%
Cc1ccc(Cc2c(-c3ccc(Cl)cc3)nc3c(C)cc(Br)cn23)cc1	16.4µM*	-17.8%	23.1µM*	u	i	-29.6%
O=C(CC1CCCC1)Nc1ccc(Cl)c(S(=O)(=O)N2CCOCC2)c1	16.4µM*	-32.9%	u	u	i	-24.1%
CC1CCCCC1NCC(=O)Nc1ccccc1-c1ccccc1 (stereo not drawn)	18.4µM*	-27.2%	u	0.0%	i	-21.6%
Cc1cc(N=NC(=O)c2ccccc2O)c2ccccc2c1O	18.4µM*	6.3%	16.4µM*	-27.3%	i	-12.5%
Cc1ccc(CCNC(=O)C23CN(Cc4ccccc4)CC2C(c2ccc([N+](=O)[O-])cc2)=NO3)cc1 (stereo not drawn)	u	0.8%	20.6µM*	-6.9%	i	0.7%
CCS(=O)(=O)N1CCC(C(=O)O)CC1	-0.6%	-6.5%	-2.6%	2.7%	i	7.2%
COc1cc(NC(=O)CCN2CCN(c3ccccc3OC)CC2)cc(OC)c1	u	x	u	-8.6%	i	-58.0%
CCOC(=O)C1(Cc2cccc(OC)c2)CCN(C/C=C/c2ccccc2)CC1	18.4µM*	-28.9%	16.4µM*	u	i	-44.7%
COC(=O)[C@@]12CCCCN1[C@H](c1ccc(-c3cccc(Cl)c3)c(OC)c1)[C@H]1C(=O)N(C)C(=O)[C@H]12	u	-4.7%	18.4µM*	16.6%	i	-21.2%
O=C(CSC1=Nc2ccccc2C2=NC(CCC(=O)NC3CCCCC3)C(=O)N12)Nc1cccc(C(F)(F)F)c1 (stereo not drawn)	23.1µM*	-2.7%	u	-26.9%	i	-24.4%
SMILES	DT40 TDP1 no CPT	ATXN2 expr inh	TDP1 cell CPT	TGFb inhibitor	S2 tox	HepG2 tox
N#C/C(=C\c1cccnc1)C(=O)Nc1ccc(O)cc1F	-1.2%	-25.5%	-9.7%	7.5%	u	-2.2%
CC1CC1C(=O)Nc1nc(-c2ccccc2)cs1 (stereo not drawn)	5.8µM*	35.4%	5.17µM*	-2.4%	i	-45.5%
O=S(=O)(c1cccc(NC(=S)Nc2ccc(Br)cc2Cl)c1)N1CCOCC1	29.1µM*	0.2%	16.4µM*	-23.6%	i	17.5%
Oc1cc(O)cc(/C=C/c2ccc(O)c(O)c2)c1	0.651µM*	58.2%	10.3µM*!	0.6%	u	-23.7%
C/C(=N\Nc1ccccc1)c1cccc(N)c1	7.2%	-6.3%	7.5%	-11.2%	i	19.5%
O=C(Nc1ccc(Oc2cccnc2)cc1)C1CCN(Cc2ccccc2F)CC1	u	-13.3%	u	-14.0%	u	-34.0%
CN1C(=O)Cc2cc(S(=O)(=O)CCC(=O)N3CCN(c4ccccc4F)CC3)ccc21	3.3%	7.8%	u	-18.8%	i	-35.2%
COc1ccc(-c2ccc(=N)n(CCCC(=O)O)n2)cc1	0.0%	x	-6.1%	20.4%	x	-21.7%
Cc1cc(C)n(C(=O)/C(C#N)=C/N(C)C)n1	-17.2%	9.9%	-1.7%	-9.3%	i	1.5%
NC(=S)Nc1nc2ccccc2s1	4.11µM*	x	2.59µM*	u	i	8.4%
C[C@@H]1CC=C[C@H]2[C@H]1C(=O)N(Cc1ccccc1)[C@H]2c1ccc(-c2ccc(N(C)C)cc2)cc1F	11.6µM*	-20.6%	20.6µM*	u	u	-16.9%
CCOC(=O)c1ccc(NC(=O)CN2C(=O)CC(c3ccc(C)c(C)c3)=Nc3ccccc32)cc1	u	36.4%	u	-7.8%	i	-28.4%
CCCCN(CC)CCNC(=O)c1cc2c(-c3ccccc3F)nn(C)c2s1	u	-26.7%	16.4µM*	u	i	-31.7%
Cc1ncc(CO)c2c1Oc1nc(-c3ccccc3)nc(SCC(=O)Nc3cccc(C(F)(F)F)c3)c1C2	4.61µM*	x	6.51µM*	u	x	-11.6%
CCCCn1nnnc1C(c1cc2ccccc2o1)N(CCN(C)C)Cc1ccccc1 (stereo not drawn)	16.4µM*	31.6µM*	25.9µM*	x	x	x
